Screens as filed in PubChem BioAssay.
GIRK2 activator – Activators of human GIRK2-containing channels. HEK293 GIRK2/NPY4 cells, thallium flux fluorescence. AID 1259324. activation (% efficacy), % for hits at 37.5 µM. 34,000 tested, under 10 active. P48051;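 active = primary screen hit, no activity in plain HEK293 cells, and in GIRK2-only cells above 5% efficacy rising with concentration; inactive = the rest, including fluorescent compounds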;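 note: efficacy is normalized control-subtracted fluorescence 15 s after thallium addition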
AMPAR-TARP mod – modulators of AMPA receptor GluA2-stargazin complexes. calls only at 30 µM. HEK293 GluA2+stargazin, membrane potential dye (FDSS), glutamate EC50; hits were called plate by plate, in both directions. 40,000 tested, 3.5% active. AID 1259245;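 active = any of four per-well response measures lying three or more SD from its plate-wide compound average, in either direction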
Target sequence (O88602 whole entry, looked up): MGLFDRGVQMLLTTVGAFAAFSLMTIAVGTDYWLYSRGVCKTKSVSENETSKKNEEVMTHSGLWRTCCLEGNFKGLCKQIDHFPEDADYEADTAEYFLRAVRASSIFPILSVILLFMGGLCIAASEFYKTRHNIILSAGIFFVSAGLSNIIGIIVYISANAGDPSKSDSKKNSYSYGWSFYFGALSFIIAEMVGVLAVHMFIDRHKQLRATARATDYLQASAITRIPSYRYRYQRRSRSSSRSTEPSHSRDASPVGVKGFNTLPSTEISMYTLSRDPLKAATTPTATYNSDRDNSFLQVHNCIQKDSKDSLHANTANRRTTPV
Target sequence (P19491 whole entry, looked up): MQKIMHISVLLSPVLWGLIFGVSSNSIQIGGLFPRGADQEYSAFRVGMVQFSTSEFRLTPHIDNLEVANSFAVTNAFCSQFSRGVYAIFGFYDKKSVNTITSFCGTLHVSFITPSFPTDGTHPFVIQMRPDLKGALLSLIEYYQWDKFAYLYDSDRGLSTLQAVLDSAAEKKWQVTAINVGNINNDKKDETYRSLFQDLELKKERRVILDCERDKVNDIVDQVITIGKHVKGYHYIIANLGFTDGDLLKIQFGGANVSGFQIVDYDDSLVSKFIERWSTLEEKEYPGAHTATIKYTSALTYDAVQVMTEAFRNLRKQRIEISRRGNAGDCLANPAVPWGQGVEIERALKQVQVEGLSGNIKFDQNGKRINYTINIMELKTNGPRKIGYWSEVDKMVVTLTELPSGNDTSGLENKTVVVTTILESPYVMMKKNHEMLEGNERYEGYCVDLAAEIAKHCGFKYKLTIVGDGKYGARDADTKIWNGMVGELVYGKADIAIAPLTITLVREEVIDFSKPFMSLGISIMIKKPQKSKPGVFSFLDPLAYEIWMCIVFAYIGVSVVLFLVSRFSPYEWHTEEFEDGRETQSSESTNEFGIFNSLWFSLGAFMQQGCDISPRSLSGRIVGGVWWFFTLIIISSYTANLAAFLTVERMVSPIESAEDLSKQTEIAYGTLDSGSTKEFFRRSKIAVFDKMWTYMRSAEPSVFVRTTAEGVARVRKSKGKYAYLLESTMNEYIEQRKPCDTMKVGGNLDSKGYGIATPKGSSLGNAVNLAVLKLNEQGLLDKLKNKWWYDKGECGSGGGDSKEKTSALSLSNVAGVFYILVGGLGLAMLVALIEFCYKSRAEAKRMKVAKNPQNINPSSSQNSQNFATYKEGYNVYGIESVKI
* marks the source's active call; other numbers are inactive results. The sample as a whole holds a higher share of hits than the screen did.

What do the screens show for `Cc1cc(C)c(NC(=O)Cn2c(=O)n(C3CC3)c(=O)c3nscc32)c(C)c1`?
GIRK2 activator: inactive; AMPAR-TARP mod: inactive

Results for COC(=O)c1ccccc1NC(=O)c1ccc(=O)n(Cc2ccccc2F)c1 ?
GIRK2 activator: inactive; AMPAR-TARP mod: inactive

Results for Cc1cc(N2CCN(CC#N)CC2)n2nc(C(F)(F)F)c(-c3ccccc3)c2n1 ?
GIRK2 activator: inactive; AMPAR-TARP mod: inactive

What do the screens show for `CCN(CC)C(=O)Cn1cc(C(=O)C(=O)N(CCOC)CCOC)c2ccccc21`?
AMPAR-TARP mod: inactive

Results for CCS(=O)(=O)N1CCCc2cc(NC(=O)Nc3ccc(OC)cc3)ccc21 ?
GIRK2 activator: inactive; AMPAR-TARP mod: inactive

Results for COc1ccc(NS(=O)(=O)c2cccc([N+](=O)[O-])c2)cc1 ?
AMPAR-TARP mod: inactive

Results for CCc1ccc(NCc2cc3ccc(OC)cc3n(CC(=O)Nc3ccccc3F)c2=O)cc1 ?
AMPAR-TARP mod: inactive

What do the screens show for `O=C(NCC(O)(c1ccco1)C1CC1)NC1CCCCC1` (centres undefined)?
GIRK2 activator: inactive; AMPAR-TARP mod: active

How did CC(C)CCN1C(=O)C(C)(C)COc2ccc(NC(=O)COc3ccc(Cl)cc3)cc21 do in these assays?
AMPAR-TARP mod: inactive

Results for O=C(Cn1c2c(c3ccccc31)CCC2)NCC1CCS(=O)(=O)C1 (centres undefined) ?
GIRK2 activator: inactive; AMPAR-TARP mod: active

How did CN1C(=O)C2C(c3ccc([N+](=O)[O-])cc3)NN(C)C2C1=O (centres undefined) do in these assays?
AMPAR-TARP mod: active

Results for Cc1ccc2c(=O)c(-c3nc(-c4cccc(F)c4)no3)cn(CC(=O)Nc3ccc4c(c3)OCO4)c2n1 ?
GIRK2 activator: inactive; AMPAR-TARP mod: inactive

What do the screens show for `Cc1nnsc1C(=O)Nc1ccc2c(c1)N(C(=O)c1ccco1)CC2`?
GIRK2 activator: inactive; AMPAR-TARP mod: active

Results for COc1ccc(-c2nnc(NC(=O)c3ccc(S(=O)(=O)C(C)C)cc3)o2)cc1OC ?
GIRK2 activator: inactive; AMPAR-TARP mod: active

How did CCn1c(-n2nc(C)cc2C)nc2c1c(=O)n(Cc1ccc(OC)cc1)c(=O)n2C do in these assays?
AMPAR-TARP mod: inactive

What do the screens show for `CCN(C(=O)Cn1cnc2c(-c3ccccc3)csc2c1=O)c1ccccc1`?
GIRK2 activator: inactive; AMPAR-TARP mod: active

What do the screens show for `Cc1cc(Br)c2nc(-c3ccncc3)oc(=O)c2c1`?
GIRK2 activator: inactive; AMPAR-TARP mod: active

What do the screens show for `O=C(Nc1onc2c1CSC2)C1COc2ccccc2O1` (centres undefined)?
GIRK2 activator: inactive; AMPAR-TARP mod: inactive

What do the screens show for `O=C(Nc1ccccc1)C1(c2cc(-c3ccco3)on2)CC1`?
GIRK2 activator: inactive
